Bioassay records deposited in PubChem BioAssay by several laboratories.
Dyrk1A ADPGlo: blocks rat Dyrk1A kinase activity; ADP-Glo luminescence, NFATc1 peptide; inhibition, % at 12.5 µM; hit rate 0.43% among 310,000; in the data active means inhibition above about 50%;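 further: plate controls were vehicle with enzyme for no effect and no enzyme for full effect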
CDK5 inh: inhibitors of human CDK5/p35 kinase; Recombinant CDK5/p35, ADP-Glo luminescence, 60 min; inhibition, % at 10 µM; hit rate 0.01% among 330,000; AID 488839;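 active means highest replicate inhibition of at least 50% and at least 75% of replicates reaching 50%; inconclusive means only one of the two criteria met; inactive means both criteria failed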;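 further: plate controls were DMSO neutral control for no effect and GW8510 at 10 µM for full effect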
esBAF inh: blocks esBAF chromatin remodeling in mouse ES cells. hit rate 2% among 350,000. reporter increase, % at 12.5 µM. Bmi1-luciferase knock-in reporter, 24 h; 100% = twice the neutral-well signal; in the data active means activation above about 40%; inconclusive means no clear call, values can overlap the other calls;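 further: 0% = median of the plate's neutral control wells and 100% = double that signal; a rise in the Bmi1 reporter signal indicates esBAF inhibition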
Rtt109 HAT inh: inhibitors of Candida albicans Rtt109/Vps75 histone acetyltransferase; purified Rtt109/Vps75, ThioGlo CoA-SH fluorescence, 4 h; hit rate 0.16% among 330,000; Q5AAJ8; AID 540336; inhibition, % at 34.9 µM;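 active means inhibition of at least 50% in every replicate; inconclusive means best replicate reaches 50% inhibition but some replicates fall short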
Target sequence (Q5AAJ8 whole entry, looked up): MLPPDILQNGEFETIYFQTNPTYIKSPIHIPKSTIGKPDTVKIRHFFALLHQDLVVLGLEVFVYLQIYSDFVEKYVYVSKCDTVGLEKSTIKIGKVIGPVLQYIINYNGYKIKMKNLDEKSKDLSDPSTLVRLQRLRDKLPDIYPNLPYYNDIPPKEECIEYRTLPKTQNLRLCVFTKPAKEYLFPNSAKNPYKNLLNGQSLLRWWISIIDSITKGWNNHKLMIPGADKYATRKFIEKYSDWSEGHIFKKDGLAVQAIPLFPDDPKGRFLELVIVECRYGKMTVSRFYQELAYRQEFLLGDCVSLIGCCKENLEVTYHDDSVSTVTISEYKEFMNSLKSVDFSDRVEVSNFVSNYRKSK
SMARCA2 activ: increases SMARCA2 function in MMTV reporter cells. AID 652017. hit rate 1% among 370,000. activation, % at 9.1 µM. MG213 cells, MMTV-luciferase reporter, dexamethasone, overnight; in the data active means activation above about 7.8%;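 further: 0% = vehicle wells and 100% = reference activator wells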
dFosB act: enhances mouse delta FosB homodimer DNA binding. hit rate 0.99% among 340,000. P13346. activation, % at 25 µM. purified delta FosB, TAMRA-CDK5 oligo fluorescence polarization; percent of positive-control signal above neutral wells;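 active means mean activation above about 17%, with every replicate also reaching it, limit read from the data, passing the limit was not always enough; inconclusive means only one of the two conditions met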
Target sequence (P13346 whole entry, looked up): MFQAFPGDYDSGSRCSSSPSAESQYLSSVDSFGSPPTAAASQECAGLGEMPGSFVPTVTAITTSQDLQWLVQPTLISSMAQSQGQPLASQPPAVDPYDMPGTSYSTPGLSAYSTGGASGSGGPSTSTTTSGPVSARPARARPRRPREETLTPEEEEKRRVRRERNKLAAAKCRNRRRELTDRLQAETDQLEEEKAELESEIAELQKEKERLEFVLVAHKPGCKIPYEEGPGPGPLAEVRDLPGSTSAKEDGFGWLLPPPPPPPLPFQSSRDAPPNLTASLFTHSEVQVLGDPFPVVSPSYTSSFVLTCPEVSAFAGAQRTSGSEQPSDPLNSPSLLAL
The depositor's hits bear a star; ? = inconclusive; nt = not tested or not shown. Shown are actives, neighbours in structure and some others; about 3.2% of the full set was active somewhere.

SMILES | Dyrk1A ADPGlo | CDK5 inh | esBAF inh | Rtt109 HAT inh | SMARCA2 activ | dFosB act
CCC(C)NC(=O)c1ccc2c(Cl)c3c(nc2c1)CCC3 (centres undefined) | 1 | -2 | 53* | -2 | 4 | -16
Cc1cc(N/N=C/c2ccc(O)cc2)c2cccc(C)c2n1 | 23 | 4 | 1 | 4 | 4 | 105*
COc1ccc(-c2cc(-c3ccc(OC)c(OC)c3)n[nH]2)c(O)c1 | 3 | 0 | nt | 12 | 2 | 0
CCc1cccc(NC(=O)C2CCN(S(=O)(=O)c3ccc4[nH]c(=O)ccc4c3)CC2)c1 | -2 | -4 | 1 | -12 | -1 | -2
Cc1ccc(NC(=O)c2cc(N(C)C)ccc2[P+](=O)O)cc1 | nt | 0 | 45* | 2 | 5 | 5
CCNC(=O)C[C@@H]1CC[C@@H]2[C@@H](COc3ccc(NC(=O)c4ccc(C(F)(F)F)cc4)cc3C(=O)N2C)O1 | nt | nt | 3 | nt | nt | nt
O=C(Nc1ccc(NC(=O)C2CC2)cn1)c1ccccc1Cl | -4 | 1 | 42* | -2 | 5 | -3
Nc1c(C(=O)c2ccc(Br)s2)oc2ccccc12 | 6 | -1 | 74* | -1 | 7 | -1
COc1cc(/C=N/Nc2nc3ccccc3o2)cc(OC)c1O | 0 | 5 | 14 | -16 | 0 | 0
COc1cccc(Nc2ncnc3sccc23)c1 | 8 | -7 | 59* | -3 | -1 | 2
Cc1cccc2[nH]c(-c3ccc(NC(=O)c4ccco4)cc3)nc12 | -8 | 1 | 84* | -1 | 7 | 8
CCn1c(COc2ccccc2)nc2ccccc21 | 18 | 0 | 58* | 2 | 1 | -1
O=C(NC(=S)Nc1ccc(Cl)cn1)c1cccs1 | 12 | -1 | 72* | 5 | 2 | 4
Cc1nc(SCC(=O)N2CC(=O)Nc3ccccc32)nc(C)c1C | -6 | 0 | nt | -4 | 3 | 4
Cc1noc(C)c1S(=O)(=O)Nc1cccc2c1O[C@H](CN(C)Cc1ccncc1)[C@H](C)CN([C@H](C)CO)C2=O | nt | nt | 2 | nt | nt | nt
Cc1cc(C(=O)COC(=O)c2ccc(O)cc2O)c(C)n1C(C)C | 1 | -1 | 61* | 0 | 6 | -4
COc1ccc(OC)c(/C=C2\SC(=S)N(C(C(=O)O)c3ccccc3)C2=O)c1 (centres undefined) | -4 | 0 | 5 | 66* | -4 | -2
COc1cccc(OCc2cc(C(=O)N(C)CCOc3ccc(C)cc3)no2)c1 | -3 | 1 | 67* | 13 | 2 | -7
COc1ccc(S(=O)(=O)N(C)C[C@@H]2Oc3c(NS(=O)(=O)c4ccc(C)cc4)cccc3C(=O)N([C@H](C)CO)C[C@@H]2C)cc1 | nt | nt | 6 | nt | nt | nt
C=CCN(C(=O)c1oc2c(Cl)cc(C)cc2c1C)C1CCS(=O)(=O)C1 (centres undefined) | 5 | 0 | 64* | 6 | 4 | -16
Cc1nc(C#N)c(N/N=C/c2cccc(Cl)c2)o1 | 2 | -1 | 93* | 1 | 7 | -5
C[C@@H]1CN([C@@H](C)CO)C(=O)Cc2cc(NC(=O)Nc3ccc(C(F)(F)F)cc3)ccc2O[C@H]1CN(C)C | nt | nt | -2 | nt | nt | nt
CCCN1C[C@@H](C)[C@H](OC)CN(C)C(=O)c2cc(NC(=O)COC)ccc2OC[C@@H]1C | nt | nt | 0 | nt | nt | nt
Cc1cccc(NC(=O)CCc2c(C)nn(-c3ccc(N4CCOCC4)nn3)c2C)c1 | 5 | -1 | 30 | -3 | 1 | 6
Cc1cc(C(C)(C)CC(C)(C)C)ccc1OCCOCC[N+](C)(C)Cc1ccccc1 | 2 | 0 | -73 | 56* | -9 | -9
SMILES | Dyrk1A ADPGlo | CDK5 inh | esBAF inh | Rtt109 HAT inh | SMARCA2 activ | dFosB act
CC1(C)CC(=O)c2c(O)cc(OCc3ccc([N+](=O)[O-])cc3)cc2O1 | 9 | 2 | 47* | 0 | 0 | -6
C[C@H](CO)N1C[C@H](C)[C@H](CN(C)C(=O)c2ccncc2)Oc2ncc(C#CC3CCCC3)cc2C1=O | nt | nt | 2 | nt | nt | nt
C[C@@H]1CNCCN1c1ccc(N2CCN(Cc3ccccc3)[C@@H](C)C2)c(C#N)c1 | nt | nt | nt | nt | 1 | nt
CCCNC(=O)CSc1nc2ccccc2c(=O)n1CCC | -3 | -2 | nt | 7 | -4 | -4
CCOc1ccc(S(=O)(=O)NCCC(=O)Nc2ccncc2)cc1 | nt | -8 | -1 | -5 | 1 | -2
CCc1nnc2c3cnn(-c4ccccc4)c3ncn12 | 4 | -1 | 64* | 1 | 5 | -6
C[C@H]1CN([C@@H](C)CO)S(=O)(=O)c2ccc(C#CC3(O)CCCC3)cc2O[C@H]1CN(C)C(=O)Cc1cccnc1 | nt | nt | 4 | nt | nt | nt
COc1cc(NC(=O)c2ccc(N3CCCC3=O)cc2)cc(OC)c1 | 8 | 0 | 59* | 2 | -1 | -5
Cc1c(N)cccc1-n1cnnn1 | -7 | 1 | nt | -15 | 1 | -5
Cc1c(N2C(=O)/C(=C\C3CC=CCC3)SC2=S)c(=O)n(-c2ccccc2)n1C (centres undefined) | nt | -2 | 44* | -17 | 1 | -3
Cc1cc(C)c(C2C(C#N)=C(N)Oc3n[nH]c(C)c32)cc1CN1CCCC1 (centres undefined) | -3 | -1 | -1 | 6 | 7.9* | -9
O=S(=O)(/N=C(/Nc1nc2ccccc2s1)c1ccccc1)c1ccc(F)cc1 | -9 | 3 | 50* | 7 | 5 | -7
O=C(CCN1C(=O)/C(=C/c2ccccc2)SC1=S)Nc1ccccn1 | -3 | -1 | -2 | -2 | -1 | 0
Cc1cc(OCc2cc(C(=O)N(C)Cc3ccccn3)no2)cc(C)c1Cl | 4 | 0 | 75* | 6 | 8 | -21
Cc1cc(C)nc(NC(=O)NC(=O)c2ccccc2)n1 | 20 | 3 | -1 | -21 | -1 | -13
Cc1ccc(NC(=O)C2CCN(S(=O)(=O)c3ccc4ccccc4c3)CC2)nc1 | -1 | 0 | 58* | 6 | 0 | -9
O=C(NCCc1ccncc1)[C@@H]1[C@@H](CO)[C@@H]2Cn3c(ccc(-c4ccncc4)c3=O)[C@@H]2N1C(=O)C1CC1 | nt | nt | -6 | nt | nt | nt
CCCCCc1ccc(OCCOCCn2c[n+](C)c3ccccc32)c(CCCCC)c1 | -11 | 0 | nt | 81* | nt | 6
COc1ccc(OCc2cc(C(=O)N(C)Cc3cc(C4CC4)n[nH]3)no2)c(Cl)c1 | 0 | 1 | 68* | 7 | 5 | -11
O=C(C[C@@H]1C[C@H]2c3cc(NC(=O)CC4CC4)ccc3O[C@H]2[C@H](CO)O1)NCC(F)(F)F | nt | nt | -4 | nt | nt | nt
CCOC(=O)c1c(NC(=O)Cn2nc(C(=O)O)c3ccccc3c2=O)sc2c1CCC(C)C2 (centres undefined) | -7 | -3 | nt | 4 | -4 | -8
C=CCNc1nc(Nc2ccc([N+](=O)[O-])cc2)nc(OC)n1 | -12 | -8 | 3 | -4 | -3 | 9
CCOC(=O)C1(N(CC)CC)Sc2cc(C)ccc2NC1=O (centres undefined) | -1 | 0 | -28 | -1 | -4 | -8
C[C@@H]1CN([C@@H](C)CO)C(=O)CCCn2cc(nn2)CO[C@@H]1CN(C)C(=O)NC1CCCC1 | nt | nt | -3 | nt | nt | nt
COc1ccc(CN(C)C[C@H]2Oc3ccc(NC(=O)c4ccncc4)cc3CC(=O)N([C@@H](C)CO)C[C@H]2C)cc1 | nt | nt | 0 | nt | nt | nt
